# Activity calls are given as the source filed them. Calls follow the shape of the dose curve; as a rule, active = well fitted curve in the direction sought with a large enough effect in the repeat runs; inconclusive = weak or mixed curves; inactive = flat fitted curve, though single readings scatter.
# Experiment: qHTS assay to test for compound auto fluorescence at 535 nm (green) in HepG2 cells (AID 720675)
# Details: green autofluorescence 485/535 nm, 1 h; series mostly up to 91.3 µM
row,SMILES,outcome
1,Nc1cc(Cl)cc(Cl)c1,inactive
2,Clc1cnc(Oc2ccc(Oc3ncc(Cl)cc3Cl)cc2)c(Cl)c1,inactive
3,O=S(=O)(O)OOS(=O)(=O)O,inactive
4,O=C(O)c1cc(Oc2ccc(C(F)(F)F)cc2Cl)ccc1[N+](=O)[O-],inactive
5,CNC(=O)O/N=C/C(C)(C)S(C)(=O)=O,inactive
6,OCc1ccco1,inactive
7,CN(C)CCC#N,inactive
8,OCCCCO,inactive
9,CC12CC1(C)C(=O)N(c1cc(Cl)cc(Cl)c1)C2=O (stereo not drawn),inactive
10,Oc1c(Br)cc(Br)cc1Br,inactive
11,CN1C(=O)CCS(=O)(=O)C1c1ccc(Cl)cc1 (stereo not drawn),inactive
12,CC[N+](=O)[O-],inactive
13,COP(=S)(OC)SCN1C(=O)c2ccccc2C1=O,inactive
14,COc1cc(-c2ccc(N)c(OC)c2)ccc1N,inactive
15,Sc1ccccc1,inactive
16,NNc1ccccc1,inactive

row,SMILES,outcome
1,ClCCOCCCl,inactive
2,C[C@]12CC[C@H](O)CC1=CC[C@@H]1[C@@H]2CC[C@]2(C)C(=O)CC[C@@H]12,inactive
3,CNC(=O)O/N=C/C(C)(C)SC,inactive
4,C=CC(=O)OCC(CC)CCCC (stereo not drawn),inactive
5,[N-]=[N+]=CC(=O)OC[C@H](N)C(=O)O,inactive
6,Nc1ccc(N)cc1,inactive
7,C=CC(=O)OCCCCCC(C)C,inactive
8,C[C@H]1C(=O)O[C@@H]2CCN3CC=C(COC(=O)[C@](C)(O)[C@]1(C)O)[C@H]23,inactive
9,OC[C@@H](O)[C@H]1O[C@@H]2O[C@H](C(Cl)(Cl)Cl)O[C@@H]2[C@H]1O,inactive
10,CCCCCCCCCCCCCCCCCC(=O)O,inactive
11,O=P1(NCCCl)OCCCN1CCCl (stereo not drawn),inactive
12,Cc1ccccc1N,inactive
13,Cc1ccc(N=C=O)cc1N=C=O,inactive
14,Cc1cccc(N)c1,inactive
15,C=C(C)C(=O)OCC(CC)CCCC (stereo not drawn),inactive

# Experiment: qHTS assay to test for compound auto fluorescence at 460 nm (blue) in HEK293 cells (AID 720678)
# Details: blue autofluorescence 405/460 nm; series mostly up to 91.3 µM
# Method in brief: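 Triamterene serves as the blue fluorophore standard. Compound signal at 405/460 nm is read in HEK293 wells (2,000 cells, 10% dialyzed FBS) after overnight treatment at 37C.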
row,SMILES,outcome
1,Nc1cc(Cl)cc(Cl)c1,inactive
2,Clc1cnc(Oc2ccc(Oc3ncc(Cl)cc3Cl)cc2)c(Cl)c1,inactive
3,O=S(=O)(O)OOS(=O)(=O)O,inactive
4,O=C(O)c1cc(Oc2ccc(C(F)(F)F)cc2Cl)ccc1[N+](=O)[O-],inactive
5,CNC(=O)O/N=C/C(C)(C)S(C)(=O)=O,inactive
6,OCc1ccco1,inactive
7,CN(C)CCC#N,inactive
8,OCCCCO,inactive
9,CC12CC1(C)C(=O)N(c1cc(Cl)cc(Cl)c1)C2=O (stereo not drawn),inactive
10,Oc1c(Br)cc(Br)cc1Br,inactive
11,CN1C(=O)CCS(=O)(=O)C1c1ccc(Cl)cc1 (stereo not drawn),inactive
12,CC[N+](=O)[O-],inactive
13,COP(=S)(OC)SCN1C(=O)c2ccccc2C1=O,inactive
14,COc1cc(-c2ccc(N)c(OC)c2)ccc1N,inactive
15,Sc1ccccc1,inactive
16,NNc1ccccc1,inactive

row,SMILES,outcome
1,ClCCOCCCl,inactive
2,C[C@]12CC[C@H](O)CC1=CC[C@@H]1[C@@H]2CC[C@]2(C)C(=O)CC[C@@H]12,inactive
3,CNC(=O)O/N=C/C(C)(C)SC,inactive
4,C=CC(=O)OCC(CC)CCCC (stereo not drawn),inactive
5,[N-]=[N+]=CC(=O)OC[C@H](N)C(=O)O,inactive
6,Nc1ccc(N)cc1,inactive
7,C=CC(=O)OCCCCCC(C)C,inactive
8,C[C@H]1C(=O)O[C@@H]2CCN3CC=C(COC(=O)[C@](C)(O)[C@]1(C)O)[C@H]23,inactive
9,OC[C@@H](O)[C@H]1O[C@@H]2O[C@H](C(Cl)(Cl)Cl)O[C@@H]2[C@H]1O,inactive
10,CCCCCCCCCCCCCCCCCC(=O)O,inactive
11,O=P1(NCCCl)OCCCN1CCCl (stereo not drawn),inactive
12,Cc1ccccc1N,inactive
13,Cc1ccc(N=C=O)cc1N=C=O,inactive
14,Cc1cccc(N)c1,inactive
15,C=C(C)C(=O)OCC(CC)CCCC (stereo not drawn),inactive

# Experiment: qHTS assay to test for compound auto fluorescence at 590 nm (red) in HEK293 cells (AID 720679)
# Details: red autofluorescence 540/590 nm; series mostly up to 91.3 µM
# Method in brief: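 We plated HEK293 cells in 10% dialyzed FBS medium, let them adhere for 4-5 hr, then added 23 nL compound. Overnight at 37C and 5% CO2 preceded fluorescence measurement at 540/590nm.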
row,SMILES,outcome
1,Nc1cc(Cl)cc(Cl)c1,inactive
2,Clc1cnc(Oc2ccc(Oc3ncc(Cl)cc3Cl)cc2)c(Cl)c1,inactive
3,O=S(=O)(O)OOS(=O)(=O)O,inactive
4,O=C(O)c1cc(Oc2ccc(C(F)(F)F)cc2Cl)ccc1[N+](=O)[O-],inactive
5,CNC(=O)O/N=C/C(C)(C)S(C)(=O)=O,inactive
6,OCc1ccco1,inactive
7,CN(C)CCC#N,inactive
8,OCCCCO,inactive
9,CC12CC1(C)C(=O)N(c1cc(Cl)cc(Cl)c1)C2=O (stereo not drawn),inactive
10,Oc1c(Br)cc(Br)cc1Br,inactive
11,CN1C(=O)CCS(=O)(=O)C1c1ccc(Cl)cc1 (stereo not drawn),inactive
12,CC[N+](=O)[O-],inactive
13,COP(=S)(OC)SCN1C(=O)c2ccccc2C1=O,inactive
14,COc1cc(-c2ccc(N)c(OC)c2)ccc1N,inactive
15,Sc1ccccc1,inactive
16,NNc1ccccc1,inactive

row,SMILES,outcome
1,ClCCOCCCl,inactive
2,C[C@]12CC[C@H](O)CC1=CC[C@@H]1[C@@H]2CC[C@]2(C)C(=O)CC[C@@H]12,inactive
3,CNC(=O)O/N=C/C(C)(C)SC,inactive
4,C=CC(=O)OCC(CC)CCCC (stereo not drawn),inactive
5,[N-]=[N+]=CC(=O)OC[C@H](N)C(=O)O,inactive
6,Nc1ccc(N)cc1,inactive
7,C=CC(=O)OCCCCCC(C)C,inactive
8,C[C@H]1C(=O)O[C@@H]2CCN3CC=C(COC(=O)[C@](C)(O)[C@]1(C)O)[C@H]23,inactive
9,OC[C@@H](O)[C@H]1O[C@@H]2O[C@H](C(Cl)(Cl)Cl)O[C@@H]2[C@H]1O,inactive
10,CCCCCCCCCCCCCCCCCC(=O)O,inactive
11,O=P1(NCCCl)OCCCN1CCCl (stereo not drawn),inactive
12,Cc1ccccc1N,inactive
13,Cc1ccc(N=C=O)cc1N=C=O,inactive
14,Cc1cccc(N)c1,inactive
15,C=C(C)C(=O)OCC(CC)CCCC (stereo not drawn),inactive

# — PubChem BioAssay (Tox21)
